Results: the supplement of paper PMC6555819

These sequences were tested on VDR:RXRa (NR concentration 270 nM, RXRa partner concentration 90 nM) (assay: PBM binding z-score (relative to random genomic background probes); higher = stronger binding; sequences stand for … in GC…GCGATTGACAGCGTAGAATGAAGG).
Procedure: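 Protein-binding microarray (Agilent 4x180K custom design, double-stranded 60-nt probes: 5' GC cap, 34-nt variable region, 24-nt constant primer region; full probe sequence given). Purified or IVT nuclear receptor:RXRα heterodimers (3:1 NR:RXRα, mostly 270:90 nM) or homodimers were incubated for 1 h in PBS with 2% milk and no ligand, then detected with Alexa488 antibodies. Fluorescence from o1-orientation probes (~5 replicates averaged) was converted to z-scores against 500 random hg19 background probes. Variable regions are seed direct-repeat (DR0–DR5) sites, all their single-nucleotide variants and half-site ablations.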

Sequence	PBM binding z-score
ATCGAAAGGTCGTGAGGAGAGTATACAGAAAGGC	3.11
CGGACTGGGGCAAGGTTACCATAACGCACAGCCA	0.267
TTACCAAGGTGAAGGTCGTTGTTCCCTCTGTAGA	1.26
GCTTGTAGATCAAGGATAAGAAAGACTAAGCTAA	-0.525
CCTTACGAGTCAAGGTTATAGCACGGGTGGTACG	0.509
GTACCAAGGTGAATAGGTCGTTAATGAGTAGGCG	0.93
CGAACTAGGTCAGCACAGGACAGTGAAGGATGAT	0.981
TGTCAAAGTTCATAGGTAACGTAAGTATCCACAC	4.67
CTCGAAAGGTCGGTTGAGGTGCGTATACGGATAA	2.09
GCGACTGGGGCAAATCAGGTTACCATAAGGTTGG	0.324
CGTCCAAGGTCAGAGAGGACAGTGAATGCCGAGT	5.85
AGTCAAAGTTCAGGACGATGTAACGTAAAGCACG	2.56
TCCTGTAGATCAAAGGTTAAGAAAGCCGAAGCCT	1.44
TATACAGGGTCAAAGGCCGGAGTACGAATGTCGA	4.5
CGTCCAAGGTCAAAGGTCAGTTAAGAGATGACGG	6.49
ATATGTAGGTTAAGGGTCATTCTGGTTGGTTCGC	4.92
CCTGCTAGGTCATCGTCAGCTAATCTACAGTATG	1.87
TCATATAGGTAACACAGGTGAAAGTCGGCATCTA	1.49
GCGACTGGGGCATCAGCAGGCTACCATAACTTAA	-0.769
ACAGACAGGGGAGTGAAGGTAACTCAGCTGGACG	-0.347

Sequence	PBM binding z-score
TCTTGTAGATCAACAGGCGGTTAAGAAAGATCGA	0.345
TAGCCTAGGTCATGGCCCAGTATACCACGCGAAC	2.25
TCTGCTAGGTCAGTTGGTCACCTAACGAGCTGCC	0.235
TGAATGAGGTTAAAGATCAGGTAACGTGGCGTCG	1.92
GGAACGAGAGCAAAGTTGATAGCATCTGTCGACG	-0.413
TCGAGTAGGATAGGGGCATTCAGAATGGCGTCGA	-0.000288
CGTCAAAGTTCAACTAAGGTAACGTTAAGCACGC	4.69
CCGACTGGGACAGAAAGGTTACCATACCATCCGG	0.351
CCTGCTAAGTCAATGGTCAGCTAAAGCAGCTCGC	-0.304
ATACGTAGGTTAGCTGGGGTCATTCAGACTAGGC	6.12
ACAGACAGGTGAGCGAAGGTAACTCAGCTGGACG	-0.641
ATCTCTAGGTAAGACTCAATTCAGTGAAGAACGC	0.199
TCTTGTAGATCAAAGGTTAAGAAGGCCGAAGCCT	2.65
ACTAGCAGGCCAAGATTGGGTCACTCAAACAAAG	0.16
ATATGTAGGTTAAGGGTCATCCAGGTTGGTTCGC	5.91
AGAATGAGGTTATACGTAGACCAGGGAAGAAAGT	1.18
CCTAGTTGGTCAGGGTCACACACGCTATAGGTAC	4.17
CGAACGAGGGCATGAGTTGAGAGCAAATGCCGAT	1.01
CGAACGAGGGCATGAGGTGATAGCAAATGCCGAT	0.93
CCTACTGGGCCACGAAAGGTCATTCATTCAGTGA	4.43
